# Screening results (PubChem BioAssay)
# A selection: hits, their analogues and other compounds. The true share with any hit is near 2.4%.
# D2 PAM-1 = HTS Assay for Positive Allosteric Modulators of the Human D2 Dopamine Receptor: Primary Screen for Potentiators; D(2) dopamine receptor (Homo sapiens), P14416; HEK293 T-REx D2, calcium flux, EC20 dopamine potentiation; potentiation, % at 10 µM; 0.34% of 340,000 active; AID 485347, 2010;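 active means potentiation over 3 SD above the plate norm, cut at about 30% in these data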
# Target sequence (P14416 whole entry, looked up): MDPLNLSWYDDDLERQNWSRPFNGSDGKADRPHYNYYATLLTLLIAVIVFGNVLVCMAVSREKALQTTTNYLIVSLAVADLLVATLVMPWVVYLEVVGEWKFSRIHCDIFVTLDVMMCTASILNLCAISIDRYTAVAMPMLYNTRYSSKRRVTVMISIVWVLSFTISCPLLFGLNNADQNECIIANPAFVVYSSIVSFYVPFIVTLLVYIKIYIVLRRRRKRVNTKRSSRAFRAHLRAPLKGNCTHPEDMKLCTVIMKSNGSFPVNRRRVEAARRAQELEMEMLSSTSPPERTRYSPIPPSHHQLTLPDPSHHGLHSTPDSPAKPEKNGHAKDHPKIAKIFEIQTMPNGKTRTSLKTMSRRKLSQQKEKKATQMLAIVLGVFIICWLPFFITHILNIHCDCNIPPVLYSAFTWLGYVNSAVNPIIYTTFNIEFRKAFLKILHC
#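 Tetracycline-induced HEK293 T-REx cells force-coupled to calcium signalling expressed D2; compounds were pin-added after a 10 s baseline, read kinetically 180 s, then an EC20 dopamine challenge followed with a further 180 s calcium read.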
# D2 PAM-2 = Beta-Arrestin HTS for Positive Allosteric Modulators of the Human D2 Dopamine Receptor: Potentiators; D(2) dopamine receptor (Homo sapiens), P14416; DiscoveRx D2 beta-arrestin cells, luminescence, 90 min; 100% = 57 uM dopamine signal; potentiation, % (no concentration beside the values); 0.23% of 360,000 active; in the data active means potentiation above about 50%
#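 PathHunter D2 cells, attached overnight at 37 deg C, received compound in DMSO plus dopamine at EC20 (50 nM final) for 90 min at 37 deg C. Beta-arrestin recruitment was read as luminescence after 1 h with detection reagent at ambient temperature.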
# D2 ag-1 = HTS Assay for Allosteric Agonists of the Human D2 Dopamine Receptor: Primary Screen for Agonists. 0.53% of 340,000 active. HEK293 T-REx D2 cells, calcium flux agonist mode. AID 485358, 2010. activation, % at 2 µM;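 active means activation over 3 SD above normal in the single-dose calcium agonist read, cut at about 30% in these data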
#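 Agonism scored from kinetic calcium signal (1 read/sec, 180 s) following compound pin transfer, after a 10 s baseline. Cells: HEK293 Trex line expressing inducible D2 receptor coupled to calcium, dye-loaded after overnight culture at 30 C.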
# D2 antagonist = HTS Assay for Allosteric Antagonists of the Human D2 Dopamine Receptor: Primary Screen for Antagonists; 2% of 340,000 active; D(2) dopamine receptor (Homo sapiens), P14416; AID 485344, 2010; HEK293 TREx D2 cells, calcium flux, dopamine EC80; inhibition, % at 10 µM; in the data active means inhibition above about 30%; inactive means below that, where a call was filed
#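 Calcium mobilization kinetics were recorded at 1 s intervals in tetracycline-induced HEK293 T-REx D2 cells, first for 180 s after compound addition and then 180 s after EC80 dopamine.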
# D2 ag-2 = Beta-Arrestin HTS for Positive Allosteric Modulators of the Human D2 Dopamine Receptor: Agonists. DiscoveRx PathHunter D2 beta-arrestin, luminescence, 90 min; 100% = 57 uM dopamine signal. activation, % (test concentration not listed). 0.084% of 360,000 active; in the data active means activation above about 40%
#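 Agonist mode: compounds alone added to overnight-plated D2 PathHunter cells for 90 min at 37 C, with 57 uM final dopamine (EC100) defining full response. Beta-arrestin recruitment detected by chemiluminescent reagent, read after 1 h at ambient temperature.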
# A number is an active result; i = inactive; ? = inconclusive; nt = no result given; ! = not confirmed by another sample.
SMILES,D2 PAM-1,D2 PAM-2,D2 ag-1,D2 antagonist,D2 ag-2
COc1ccc(C(CNC(=O)c2cccc(Br)c2)N2CCCC2)cc1 (stereo unspecified),i,i,i,41,i
Cc1cc(C)cc(NC(=O)NCC(O)COc2ccc([N+](=O)[O-])cc2)c1 (stereo unspecified),i,i,i,38,i
CC1CC(C)CN(CCCNC(=O)c2ccc3c(c2)NC(=O)C(N2CCCCC2)S3)C1 (stereo unspecified),i,i,i,88,i
CCN(C(=O)c1oc2ccc(S(=O)(=O)N3CCCCCC3)cc2c1C)c1ccccc1,i,nt,i,nt,nt
O=C(NNC(=O)c1cccs1)c1ccc([N+](=O)[O-])cc1,i,i,i,61.3,i
O=C(CN1C(=O)NC2(CCCCCC2)C1=O)Nc1ccc(Cl)c([N+](=O)[O-])c1,nt,i,nt,nt,i
CC(C(=O)N1CCN(Cc2ccccc2)CC1)n1ncn2cccc2c1=O (stereo unspecified),i,i,i,48.5,i
CCOc1ccc(C(=O)Nc2ccccc2NC(C)=O)cc1OCC,i,i,i,103,i
COc1c(C)cc(Br)cc1C(=O)O,i,i,i,40.5,i
COc1cc(NC(=O)Cn2c(=O)n(CC(=O)NCCc3ccc(OC)c(OC)c3)c(=O)c3sccc32)cc(OC)c1,i,nt,i,nt,nt
C/C=C/C(=O)OCC(=O)Nc1cccc(Br)c1,i,i,i,i,i
COc1ccc(NC(=O)/C=C/c2cccc(C(F)(F)F)c2)cn1,i,i,i,i,i
CC1CN(C(=O)CCC(=O)N2CCN(c3cccc(C(F)(F)F)c3)CC2)c2ccccc2O1 (stereo unspecified),30.1,i,i,40.7,i
CC(C)(C)OC(=O)NCCCCCNC(=O)c1[nH]cnc1C(=O)Nc1ccc(Cl)cc1,i,i,i,i,i
CCOC(=O)C1CCN(C/C=C/c2ccccc2)CC1,i,i,i,i,i
Cc1cccc(NC(=S)NC(NC(=O)c2ccco2)C(Cl)(Cl)Cl)c1 (stereo unspecified),i,i,i,30.3,i
COCCn1c(C)cc(O)c(C(c2ccccc2OC)N2CCN(c3ccccc3)CC2)c1=O (stereo unspecified),i,nt,i,nt,nt
Cc1nc(-c2ccc(S(=O)(=O)Nc3ccc(Cl)c(C(F)(F)F)c3)cc2)co1,i,nt,i,nt,nt
COc1cc(OC)c2c(-c3ccccc3)cc(=O)oc2c1C(CC(=O)N1CCN(c2ccccc2)CC1)c1ccc(N(C)C)cc1 (stereo unspecified),i,i,i,48,i
COc1ccc(-c2noc(N3CCC(C(=O)NCc4ccccc4Cl)CC3)n2)cc1,i,i,i,48,i
Fc1ccc(-n2cc(-c3ccccc3)c3c(N4CCOCC4)ncnc32)cc1,i,i,i,i,?
Cc1nn(CC(C)C(=O)N2CCN(S(=O)(=O)c3ccc(Cl)cc3)CC2)c(C)c1C (stereo unspecified),i,i,i,32,i
O=C(CCCN1C(=O)c2cccnc2C1=O)Nc1ccccc1F,i,i,i,i,i
CN(C)C(=O)/C(=C\c1ccncc1)NC(=O)c1ccccc1,i,i,i,39.2,i
O=C(NNC(=O)c1sccc1-n1cccc1)c1ccc(Cl)cc1,i,i,i,36,i
SMILES,D2 PAM-1,D2 PAM-2,D2 ag-1,D2 antagonist,D2 ag-2
CC(=O)c1cccc(NC(=O)N[C@@H](CC(C)C)C(=O)O)c1,i,i,i,33.4,i
Cc1ccccc1Cn1c(=O)n(Cc2ccco2)c(=O)c2sc3ccccc3c21,i,nt,i,nt,nt
O=C(Cc1cccs1)NC1CC(=O)N(c2ccc(Cl)cc2)C1 (stereo unspecified),i,nt,i,nt,nt
Cc1cccc(C)c1C(OCCN(C)C)C1CCCCC1 (stereo unspecified),i,i,i,89,i
COc1ccccc1N1CCN(C2CCCC(C)C2)CC1 (stereo unspecified),i,i,i,34,i
C=CCN1C=CC(=CC=C(C#N)C#N)C=C1,i,i,53,i,i
COc1ccc(CNC(=O)C(C)n2ccc3cc(S(=O)(=O)N4CCCC4)ccc32)cc1OC (stereo unspecified),i,nt,i,nt,nt
O=C(Nc1ccccc1)c1ccc(CN2CCc3ccccc3C2)cc1,nt,i,i,54,i
Cc1ccccc1S(=O)(=O)NC(=O)C1(C)CCN1C(=O)c1c(C)noc1C (stereo unspecified),nt,i,nt,nt,i
Cc1ccc(/C(N)=N/OC(=O)c2cccs2)cc1,i,77,i,i,?
COc1ccc2occ(CC(=O)Nc3ccc(S(=O)(=O)Nc4nccc(C)n4)cc3)c2c1,i,nt,i,nt,nt
CCOC(=O)c1sc(C)c2c(=O)n(Cc3ccc(Cl)cc3)c(C)nc12,i,i,i,38,i
Nn1cc(-c2ccccc2)nc1SCC(=O)Nc1ccc(S(N)(=O)=O)cc1,i,i,i,i,i
N/C(=N\OC(=O)c1ccccc1[N+](=O)[O-])c1cccnc1,i,108,i,i,?
Oc1ccccc1NCC(O)Cn1ccc2ccccc21 (stereo unspecified),i,58,i,i,i
Cc1ccc(C(OCC(O)CNCc2ccc(F)cc2)c2ccccc2)cc1 (stereo unspecified),i,i,i,i,i
COc1ccc(OC)c(NC(=O)CN2C(=O)CSc3ccc(S(=O)(=O)N4CCCC4)cc32)c1,33,i,i,i,i
CCOc1ccccc1CNC(=O)CCCn1c(=O)c2cccn2c2cccnc21,i,nt,nt,nt,nt
OCCC1CN(Cc2ccc(F)cc2)CCN1CCCc1ccccc1 (stereo unspecified),i,i,i,i,i
Cc1nc(/N=C(\N)NC(=O)c2ccccc2)nc2ccccc12,i,i,i,i,i
Cc1ccc(-n2c(SCC(N)=O)nc3c([nH]c4ccccc43)c2=O)cc1,32!,i,i,i,i
Cc1ccc(CN(C(=O)COc2ccc([N+](=O)[O-])cc2)c2ccccn2)cc1,i,nt,i,nt,nt
O=C(COC(=O)/C=C/c1ccc(F)cc1)NC1CCS(=O)(=O)C1 (stereo unspecified),i,i,i,i,i
OC(COc1cc(Cl)c(Cl)cc1Cl)CN1CCN(c2ncccn2)CC1 (stereo unspecified),i,i,i,37,i
O=C(CC(c1ccccc1)c1cc(Br)ccc1O)NCCN1CCOCC1 (stereo unspecified),i,i,i,77,i
CC1CCCCC1Nc1ncnc2sccc12 (stereo unspecified),i,i,i,36,i
COc1ccc(CNC(=O)c2cnc(N3CCOCC3)c3ccccc23)cc1,i,nt,i,nt,nt
COc1cccc2cc(C(=O)CC3(O)C(=O)N(Cc4ccccc4)c4ccccc43)c(=O)oc12 (stereo unspecified),40,i,i,i,i
CCC(NS(=O)(=O)c1ccc(C)cc1)C(=O)N1CCC2(O)CCCCC2C1 (stereo unspecified),39,i,i,i,i
S=C(NCC1CCCO1)Nc1ccc(Nc2ccccc2)cc1 (stereo unspecified),i,i,i,40.0,i
